# How the values were obtained:
# [1] = molecular target: Serine/threonine-protein kinase PLK3 (Homo sapiens) (UniProt Q9H4B4); settings: at 1 µM
# [2] = molecular target: Serine/threonine-protein kinase PLK3 (Homo sapiens) (UniProt Q9H4B4); settings: at 10 µM
# [3] = molecular target: T1, cAMP-dependent protein kinase catalytic subunit PRKX (Homo sapiens) (UniProt P51817); settings: at 1 µM
# T1 sequence (whole entry): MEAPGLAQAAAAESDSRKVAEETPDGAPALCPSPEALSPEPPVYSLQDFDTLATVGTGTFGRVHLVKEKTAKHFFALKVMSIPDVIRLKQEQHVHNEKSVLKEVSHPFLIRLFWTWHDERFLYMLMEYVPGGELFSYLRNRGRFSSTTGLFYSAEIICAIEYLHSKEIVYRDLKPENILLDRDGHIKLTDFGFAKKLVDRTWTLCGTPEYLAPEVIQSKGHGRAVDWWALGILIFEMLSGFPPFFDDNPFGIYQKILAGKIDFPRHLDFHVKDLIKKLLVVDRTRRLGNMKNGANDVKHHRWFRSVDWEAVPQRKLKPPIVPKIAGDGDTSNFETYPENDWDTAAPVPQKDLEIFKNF
# [4] = molecular target: T1, cAMP-dependent protein kinase catalytic subunit PRKX (Homo sapiens); settings: at 10 µM
# [5] = molecular target: Protein-tyrosine kinase 2-beta (Homo sapiens) (UniProt Q14289); settings: at 1 µM
# Protein-tyrosine kinase 2-beta (Homo sapiens), sequence (Q14289 whole entry, looked up): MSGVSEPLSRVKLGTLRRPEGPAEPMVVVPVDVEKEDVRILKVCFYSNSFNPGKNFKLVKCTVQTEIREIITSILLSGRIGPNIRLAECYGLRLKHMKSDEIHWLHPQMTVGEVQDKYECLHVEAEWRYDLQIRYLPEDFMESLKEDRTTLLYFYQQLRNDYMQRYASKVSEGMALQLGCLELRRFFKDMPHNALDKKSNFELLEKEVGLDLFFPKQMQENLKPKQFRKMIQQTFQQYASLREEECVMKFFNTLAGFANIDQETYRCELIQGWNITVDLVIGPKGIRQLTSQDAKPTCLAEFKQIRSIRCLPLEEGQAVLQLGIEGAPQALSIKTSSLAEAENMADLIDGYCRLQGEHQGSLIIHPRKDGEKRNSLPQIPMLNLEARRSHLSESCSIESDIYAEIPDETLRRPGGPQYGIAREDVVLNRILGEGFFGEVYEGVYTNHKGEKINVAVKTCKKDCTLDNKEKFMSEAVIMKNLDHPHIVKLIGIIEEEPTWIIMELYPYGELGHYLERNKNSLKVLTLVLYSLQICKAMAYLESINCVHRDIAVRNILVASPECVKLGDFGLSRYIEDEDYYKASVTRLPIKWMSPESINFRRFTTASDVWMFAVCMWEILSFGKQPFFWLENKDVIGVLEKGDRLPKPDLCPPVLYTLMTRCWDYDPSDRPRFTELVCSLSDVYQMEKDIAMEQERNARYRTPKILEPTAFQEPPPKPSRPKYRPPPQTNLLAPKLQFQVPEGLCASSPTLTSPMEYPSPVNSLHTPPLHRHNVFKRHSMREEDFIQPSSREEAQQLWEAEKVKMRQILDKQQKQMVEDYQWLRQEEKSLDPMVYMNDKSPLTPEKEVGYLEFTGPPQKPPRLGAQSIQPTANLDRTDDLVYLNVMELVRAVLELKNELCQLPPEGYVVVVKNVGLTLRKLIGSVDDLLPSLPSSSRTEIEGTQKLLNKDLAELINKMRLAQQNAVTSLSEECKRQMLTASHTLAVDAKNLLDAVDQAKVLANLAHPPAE
# [6] = molecular target: Protein-tyrosine kinase 2-beta (Homo sapiens) (UniProt Q14289); settings: at 10 µM
# [7] = molecular target: Receptor-interacting serine/threonine-protein kinase 2 (Homo sapiens) (UniProt O43353); settings: at 1 µM
# Receptor-interacting serine/threonine-protein kinase 2 (Homo sapiens), sequence (O43353 whole entry): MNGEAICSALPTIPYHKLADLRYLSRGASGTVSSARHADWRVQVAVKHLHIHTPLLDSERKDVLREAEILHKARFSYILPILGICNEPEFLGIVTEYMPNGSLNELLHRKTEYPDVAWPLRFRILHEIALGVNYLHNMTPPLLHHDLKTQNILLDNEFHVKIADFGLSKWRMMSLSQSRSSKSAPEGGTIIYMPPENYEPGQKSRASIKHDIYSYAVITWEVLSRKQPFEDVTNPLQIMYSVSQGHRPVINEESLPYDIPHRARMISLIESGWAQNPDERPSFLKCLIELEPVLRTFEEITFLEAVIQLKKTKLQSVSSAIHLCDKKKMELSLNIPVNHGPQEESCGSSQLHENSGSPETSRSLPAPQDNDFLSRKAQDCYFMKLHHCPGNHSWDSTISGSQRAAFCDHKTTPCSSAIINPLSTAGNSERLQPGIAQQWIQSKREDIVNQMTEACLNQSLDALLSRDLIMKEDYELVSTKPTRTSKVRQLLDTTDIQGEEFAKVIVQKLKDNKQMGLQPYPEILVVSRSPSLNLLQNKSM
# [8] = molecular target: Receptor-interacting serine/threonine-protein kinase 2 (Homo sapiens) (UniProt O43353); settings: at 10 µM
# [9] = molecular target: Rho-associated protein kinase 1 (Homo sapiens) (UniProt Q13464); settings: at 1 µM
# [10] = molecular target: Rho-associated protein kinase 1 (Homo sapiens) (UniProt Q13464); settings: at 10 µM
# [11] = molecular target: Rho-associated protein kinase 2 (Homo sapiens) (UniProt O75116); settings: at 1 µM
# [12] = molecular target: Rho-associated protein kinase 2 (Homo sapiens) (UniProt O75116); settings: at 10 µM
# [13] = molecular target: Proto-oncogene tyrosine-protein kinase receptor Ret (Homo sapiens) (UniProt P07949); settings: at 1 µM
# Proto-oncogene tyrosine-protein kinase receptor Ret (Homo sapiens), sequence (P07949 whole entry): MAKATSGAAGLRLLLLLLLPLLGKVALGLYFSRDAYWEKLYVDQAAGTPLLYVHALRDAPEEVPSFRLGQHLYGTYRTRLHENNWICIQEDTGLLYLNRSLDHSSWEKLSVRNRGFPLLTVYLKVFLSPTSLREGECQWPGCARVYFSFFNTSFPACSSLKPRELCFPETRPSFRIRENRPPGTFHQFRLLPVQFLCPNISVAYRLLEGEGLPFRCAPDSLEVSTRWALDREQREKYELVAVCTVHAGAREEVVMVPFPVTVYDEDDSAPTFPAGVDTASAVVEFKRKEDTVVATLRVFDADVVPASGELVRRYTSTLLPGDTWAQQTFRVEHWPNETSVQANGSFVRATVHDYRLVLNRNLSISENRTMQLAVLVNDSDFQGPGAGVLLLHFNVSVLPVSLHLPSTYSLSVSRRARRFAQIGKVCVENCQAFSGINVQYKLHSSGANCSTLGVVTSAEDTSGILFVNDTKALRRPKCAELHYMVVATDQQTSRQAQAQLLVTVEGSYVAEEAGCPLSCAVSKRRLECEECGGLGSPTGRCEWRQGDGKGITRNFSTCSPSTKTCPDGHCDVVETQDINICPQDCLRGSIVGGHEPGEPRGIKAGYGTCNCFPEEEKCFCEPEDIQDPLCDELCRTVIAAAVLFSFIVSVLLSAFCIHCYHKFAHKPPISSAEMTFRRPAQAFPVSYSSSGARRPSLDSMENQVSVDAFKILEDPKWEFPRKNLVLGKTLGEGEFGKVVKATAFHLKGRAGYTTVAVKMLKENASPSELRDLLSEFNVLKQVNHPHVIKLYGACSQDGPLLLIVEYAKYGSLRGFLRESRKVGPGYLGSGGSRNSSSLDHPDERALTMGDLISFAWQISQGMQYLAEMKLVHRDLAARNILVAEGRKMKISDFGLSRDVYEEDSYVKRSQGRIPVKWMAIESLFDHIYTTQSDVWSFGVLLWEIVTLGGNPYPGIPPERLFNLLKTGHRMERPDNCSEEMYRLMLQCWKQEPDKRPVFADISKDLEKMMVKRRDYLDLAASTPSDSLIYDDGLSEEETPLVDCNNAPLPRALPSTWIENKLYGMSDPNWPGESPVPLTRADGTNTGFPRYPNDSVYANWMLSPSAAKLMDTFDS
# [14] = molecular target: Proto-oncogene tyrosine-protein kinase receptor Ret (Homo sapiens) (UniProt P07949); settings: at 10 µM
# [15] = molecular target: Macrophage-stimulating protein receptor (Homo sapiens) (UniProt Q04912); settings: at 1 µM
# [16] = molecular target: Macrophage-stimulating protein receptor (Homo sapiens) (UniProt Q04912); settings: at 10 µM
# [17] = molecular target: Proto-oncogene tyrosine-protein kinase ROS (Homo sapiens) (UniProt P08922); settings: at 1 µM
# Proto-oncogene tyrosine-protein kinase ROS (Homo sapiens), sequence (P08922 whole entry): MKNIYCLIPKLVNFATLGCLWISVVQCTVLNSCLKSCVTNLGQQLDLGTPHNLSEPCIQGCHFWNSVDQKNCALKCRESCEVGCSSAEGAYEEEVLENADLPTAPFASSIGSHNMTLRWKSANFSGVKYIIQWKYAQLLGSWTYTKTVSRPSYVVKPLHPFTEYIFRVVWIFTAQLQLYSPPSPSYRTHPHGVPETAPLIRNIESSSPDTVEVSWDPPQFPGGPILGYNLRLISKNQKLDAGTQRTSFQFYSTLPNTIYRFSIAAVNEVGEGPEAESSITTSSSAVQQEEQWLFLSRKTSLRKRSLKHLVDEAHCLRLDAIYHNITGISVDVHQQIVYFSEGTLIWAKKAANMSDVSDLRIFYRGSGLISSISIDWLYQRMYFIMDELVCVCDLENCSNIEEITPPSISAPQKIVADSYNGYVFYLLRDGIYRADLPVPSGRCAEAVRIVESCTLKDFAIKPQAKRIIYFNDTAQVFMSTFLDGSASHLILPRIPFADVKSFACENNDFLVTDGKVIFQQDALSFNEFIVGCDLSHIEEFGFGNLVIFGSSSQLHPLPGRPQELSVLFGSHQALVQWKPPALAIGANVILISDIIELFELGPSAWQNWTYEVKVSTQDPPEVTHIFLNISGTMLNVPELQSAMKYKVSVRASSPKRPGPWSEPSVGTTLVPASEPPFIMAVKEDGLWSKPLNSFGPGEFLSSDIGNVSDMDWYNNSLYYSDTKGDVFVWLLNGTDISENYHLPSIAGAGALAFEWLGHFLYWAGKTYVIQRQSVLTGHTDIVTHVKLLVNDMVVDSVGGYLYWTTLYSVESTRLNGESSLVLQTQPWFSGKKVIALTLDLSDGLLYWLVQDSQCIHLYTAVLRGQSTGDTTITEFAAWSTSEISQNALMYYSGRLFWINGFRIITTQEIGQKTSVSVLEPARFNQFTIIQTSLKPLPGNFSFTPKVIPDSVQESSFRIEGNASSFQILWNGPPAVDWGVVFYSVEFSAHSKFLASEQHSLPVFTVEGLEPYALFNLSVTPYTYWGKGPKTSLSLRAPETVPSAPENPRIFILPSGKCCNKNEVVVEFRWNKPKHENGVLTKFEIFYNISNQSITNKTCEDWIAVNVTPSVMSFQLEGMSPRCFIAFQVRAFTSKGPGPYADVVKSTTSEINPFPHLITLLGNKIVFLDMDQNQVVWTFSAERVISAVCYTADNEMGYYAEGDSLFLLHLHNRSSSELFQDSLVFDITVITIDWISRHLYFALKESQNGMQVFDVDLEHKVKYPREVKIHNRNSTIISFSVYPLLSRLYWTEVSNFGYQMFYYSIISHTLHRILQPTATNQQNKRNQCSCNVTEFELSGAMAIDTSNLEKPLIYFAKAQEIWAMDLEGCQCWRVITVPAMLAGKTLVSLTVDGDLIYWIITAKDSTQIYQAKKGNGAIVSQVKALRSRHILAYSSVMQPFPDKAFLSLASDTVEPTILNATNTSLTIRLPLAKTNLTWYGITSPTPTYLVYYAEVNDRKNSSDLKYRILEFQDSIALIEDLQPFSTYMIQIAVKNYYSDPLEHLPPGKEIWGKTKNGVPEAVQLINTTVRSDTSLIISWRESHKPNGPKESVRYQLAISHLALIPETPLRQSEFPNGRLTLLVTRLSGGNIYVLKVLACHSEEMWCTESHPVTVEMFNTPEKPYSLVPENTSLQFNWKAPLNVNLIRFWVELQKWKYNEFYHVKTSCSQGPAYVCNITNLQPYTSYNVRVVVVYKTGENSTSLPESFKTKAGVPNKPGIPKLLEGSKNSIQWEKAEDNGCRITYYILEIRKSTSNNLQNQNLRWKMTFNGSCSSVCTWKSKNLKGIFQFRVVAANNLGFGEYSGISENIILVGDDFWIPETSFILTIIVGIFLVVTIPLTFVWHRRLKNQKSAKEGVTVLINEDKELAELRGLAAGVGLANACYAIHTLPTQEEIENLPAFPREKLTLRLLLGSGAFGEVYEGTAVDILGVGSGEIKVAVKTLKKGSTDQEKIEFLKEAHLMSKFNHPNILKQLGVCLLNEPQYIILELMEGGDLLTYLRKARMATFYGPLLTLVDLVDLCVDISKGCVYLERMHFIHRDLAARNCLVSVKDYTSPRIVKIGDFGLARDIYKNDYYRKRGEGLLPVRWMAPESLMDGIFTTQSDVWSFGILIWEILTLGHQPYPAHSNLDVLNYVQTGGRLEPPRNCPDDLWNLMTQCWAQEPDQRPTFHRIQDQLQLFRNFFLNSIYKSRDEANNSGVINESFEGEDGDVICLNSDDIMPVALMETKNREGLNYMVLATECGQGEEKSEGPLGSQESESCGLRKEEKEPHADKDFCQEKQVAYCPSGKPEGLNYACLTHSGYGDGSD
# [18] = molecular target: Proto-oncogene tyrosine-protein kinase ROS (Homo sapiens) (UniProt P08922); settings: at 10 µM
# [19] = molecular target: T2, Tyrosine-protein kinase receptor TYRO3 (Homo sapiens) (UniProt Q06418); settings: at 1 µM
# T2 sequence (whole entry): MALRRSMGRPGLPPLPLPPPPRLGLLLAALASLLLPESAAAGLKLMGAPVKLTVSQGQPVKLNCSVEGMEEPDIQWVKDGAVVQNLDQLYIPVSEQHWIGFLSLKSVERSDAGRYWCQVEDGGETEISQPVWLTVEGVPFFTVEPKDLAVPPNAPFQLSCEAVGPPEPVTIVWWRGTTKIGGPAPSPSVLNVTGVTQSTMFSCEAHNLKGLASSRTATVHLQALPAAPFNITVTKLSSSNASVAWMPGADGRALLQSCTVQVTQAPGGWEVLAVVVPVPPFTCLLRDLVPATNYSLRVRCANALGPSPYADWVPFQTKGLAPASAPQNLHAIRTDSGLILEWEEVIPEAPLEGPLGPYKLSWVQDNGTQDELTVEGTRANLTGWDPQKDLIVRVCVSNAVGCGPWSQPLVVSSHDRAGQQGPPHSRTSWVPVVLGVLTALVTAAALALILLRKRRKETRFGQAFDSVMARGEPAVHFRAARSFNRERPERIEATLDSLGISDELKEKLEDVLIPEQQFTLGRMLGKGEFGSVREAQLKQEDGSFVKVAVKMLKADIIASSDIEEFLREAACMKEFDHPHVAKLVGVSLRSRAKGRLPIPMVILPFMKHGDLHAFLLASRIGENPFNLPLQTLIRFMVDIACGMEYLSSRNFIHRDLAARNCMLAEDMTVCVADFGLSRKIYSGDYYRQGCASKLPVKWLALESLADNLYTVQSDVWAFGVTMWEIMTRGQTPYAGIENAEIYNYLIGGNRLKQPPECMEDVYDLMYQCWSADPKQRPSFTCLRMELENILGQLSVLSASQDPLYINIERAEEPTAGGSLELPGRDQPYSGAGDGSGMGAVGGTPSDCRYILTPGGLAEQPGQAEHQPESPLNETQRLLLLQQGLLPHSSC
# [20] = molecular target: T2, Tyrosine-protein kinase receptor TYRO3 (Homo sapiens); settings: at 10 µM
Structure (SMILES),residual activity [1],residual activity [2],residual activity [3],residual activity [4],residual activity [5],residual activity [6],residual activity [7],residual activity [8],residual activity [9],residual activity [10],residual activity [11],residual activity [12],residual activity [13],residual activity [14],residual activity [15],residual activity [16],residual activity [17],residual activity [18],residual activity [19],residual activity [20]
Ic1cccc(CSc2nnc(-c3ccncc3)o2)c1,87% (inactive),94%,57%,71%,103%,101%,82%,78%,113%,98%,68%,58%,93%,74%,81%,78%,93%,75%,112%,94%
Nc1n[nH]c2nnc(-c3c(-c4ccccc4)nn4ccccc34)cc12,97% (inactive),99%,92%,74%,95%,72%,88%,78%,106%,105%,84%,90%,108%,58%,66%,42%,91%,80%,102%,99%
O=C1Nc2ccccc2/C1=C1/Nc2ccccc2/C1=N\OCCC(O)CO (stereo not given),,,66%,41%,7%,2%,58%,50%,114%,98%,,,2%,-1%,75%,61%,,,52%,46%
Cn1nc2c3c(cccc31)C(=O)c1ccccc1-2,100% (inactive),90%,72%,86%,106%,76%,89%,89%,,97%,104%,89%,93%,63%,,,97%,88%,96%,97%
COc1cccc(-c2cc(=O)c3ccccc3o2)c1N,111% (inactive),,90%,33%,106%,112%,92%,106%,117%,100%,97%,96%,114%,83%,93%,97%,106%,97%,78%,122%
CN(C)CCCn1cc(C2=C(c3c[nH]c4ccccc34)C(=O)NC2=O)c2ccccc21,101% (inactive),104%,103%,38%,115%,42%,90%,77%,83%,89%,119%,88%,,64%,102%,87%,108%,,,76%
Oc1ccc(Nc2nc(-c3ccc(Cl)cc3)cs2)cc1,100% (inactive),94%,78%,118%,109%,106%,107%,89%,122%,121%,100%,102%,97%,87%,95%,106%,110%,97%,97%,96%
CO[C@H]1[C@@H](OC)C[C@H](C)[C@@H](OC)C2=CC(=O)C=C(NC(=O)/C(C)=C/C=C/[C@H](OC)[C@@H](OC(N)=O)/C(C)=C/[C@@H]1C)C2=O,99% (inactive),104%,80%,72%,124%,100%,93%,96%,121%,,,,108%,106%,85%,85%,92%,94%,86%,101%
CCN(CC)C(=O)c1ccc(Nc2nc(OCC3CCCCC3)c3nc[nH]c3n2)cc1,101% (inactive),,101%,23%,22%,0%,74%,41%,,23%,33%,4%,3%,0%,72%,42%,95%,,,53%
O=[N+]([O-])c1ccc(-c2nc(-c3ccc(F)cc3)c(-c3ccncc3)[nH]2)cc1,,108%,132%,26%,114%,105%,19%,25%,122%,118%,87%,94%,78%,73%,90%,90%,104%,91%,86%,111%
c1ccc(-c2n[nH]cc2-c2ccnc3ccccc23)nc1,99% (inactive),94%,96%,94%,109%,96%,29%,16%,,127%,93%,76%,104%,91%,,,98%,93%,93%,75%
COc1cc2ncc(-c3ccccc3)nc2cc1OC,95% (inactive),93%,88%,76%,,76%,,58%,,,,,94%,92%,98%,92%,,,96%,98%
O=C1NC(=O)c2cc(Nc3ccc(F)cc3)c(Nc3ccc(F)cc3)cc21,92% (inactive),80%,90%,48%,119%,81%,76%,42%,108%,123%,101%,78%,91%,86%,104%,76%,94%,92%,94%,97%
N#CCCc1ccc2c(c1)-c1[nH]c3ccc([N+](=O)[O-])cc3c1CC(=O)N2,100% (inactive),82%,72%,25%,19%,9%,18%,10%,52%,24%,8%,7%,80%,49%,,,,,75%,59%
N#CC(C#N)=C(N)/C(C#N)=C/c1ccc(O)cc1,79% (inactive),27%,99%,100%,129%,94%,,64%,,,,,,,,100%,95%,92%,,
Oc1c2ccccc2c2c3c(cccc13)N=N2,94% (inactive),82%,86%,70%,68%,23%,70%,52%,,95%,74%,39%,43%,11%,78%,51%,93%,85%,97%,81%
Oc1ccc(-c2nc(-c3ccc(F)cc3)c(-c3ccncc3)[nH]2)cc1,109% (inactive),90%,,,111%,86%,24%,14%,117%,100%,95%,36%,101%,47%,84%,68%,115%,104%,103%,81%
N#Cc1cnc2cnc(NCc3cccnc3)cc2c1Nc1ccc(F)c(Cl)c1,,96%,95%,87%,66%,45%,100%,96%,37%,19%,2%,3%,88%,62%,100%,88%,67%,52%,,
Cc1cc(Nc2nc(-c3ccccc3)nc3ccccc23)n[nH]1,,,81%,38%,20%,4%,,63%,120%,94%,,98%,2%,0%,79%,54%,,40%,98%,53%
C[C@@H](N)[C@H]1CC[C@H](C(=O)Nc2ccncc2)CC1,108% (inactive),96%,72%,24%,,,96%,,77%,31%,19%,4%,,,,101%,104%,105%,123%,124%
Nc1cccc(-c2cc3c(Oc4cccc(O)c4)ncnc3[nH]2)c1,99% (inactive),74%,85%,70%,25%,5%,18%,11%,,97%,93%,87%,2%,0%,83%,40%,98%,60%,6%,0%
CC(C)n1cnc2/c(=N/c3cccc(Cl)c3)nc(NCCO)[nH]c21,93% (inactive),57%,82%,65%,56%,18%,77%,68%,113%,82%,83%,66%,93%,40%,74%,70%,77%,63%,118%,51%
COc1cc2ncnc(N3CCN(C(=O)Nc4ccc(Oc5ccccc5)cc4)CC3)c2cc1OC,90% (inactive),92%,77%,113%,122%,104%,84%,70%,124%,,98%,87%,101%,82%,74%,20%,81%,86%,97%,95%

# — ChEMBL document CHEMBL2218924, “A broad activity screen in support of a chemogenomic map for kinase signalling research and drug discovery” (Biochem J, 2013)
